PubChem BioAssay AID1233 (SRMLSC, 2008)
Measured potencies and affinities stand elsewhere.

What follows are molecules tested against HMG-CoA reductase [Enterococcus faecalis] (UniProt Q9FD70) (assay: class II HMG-CoA reductase inhibition potency – biochemical, Enterococcus faecalis, confirmation (AID 1233;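 further: 0% = full reaction carrier wells and 100% = background wells lacking mevalonate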)). Settings: purified E. faecalis HMGR, NADPH absorbance 340 nm kinetics; series mostly up to 100 µM; inhibition: at the top concentration.

inhibition, inactive:
C=CCOC(=O)c1sc(NC(=O)c2ccco2)nc1C 1.77%
Cc1nn(-c2cc(N3CCCCCC3)ccc2[N+](=O)[O-])c(=O)c2ccccc12 -0.09%
CC1CCCN(C(=O)C2CCN(CC(C)c3ccccc3)CC2)C1 (stereo not given) -5.44%
Cc1cccc(C(=O)Nc2cc(=O)n(C)c(=O)n2C)c1 0.43%
COc1ccc2c(C)cc(=S)[nH]c2c1 -1.14%
COC(c1ccccc1)c1nnc(CCC(=O)NCCC(C)C)o1 (stereo not given) -0.95%
O=C(CCc1nnc(CCCc2ccccc2)o1)NCCc1ccccc1 -5.36%
O=C1c2ccccc2NC(c2ccc(Cl)cc2Cl)N1O (stereo not given) -1.95%
FC(F)(F)c1cnc(Oc2ccc(-c3nnco3)cc2)c(Cl)c1 -1.62%
Cc1ccc(Cl)cc1N=C(N)N=C(N)N -1.8%
CS(=O)(=O)N1CCc2cc(S(=O)(=O)N3CCCCC3)ccc21 -0.68%
CC(=O)c1cccc(NC(=O)Nc2csc3c2CCCC3)c1 -3.82%
COc1ccc(N=C2C(=O)Nc3ccccc32)cc1 -0.06%
Cn1c(SCC(=O)N2CCCC2)nnc1-c1ccc(S(=O)(=O)N2CCCC2)cc1 -0.88%
Clc1ccc(NNc2ccnc3cc(Cl)ccc23)cc1 -3.15%
O=C(CCCN1C(=O)/C(=C\c2cccs2)SC1=S)Nc1ccccn1 -5.05%
CN(c1ccc(C(=O)N2CCCCC2)cc1)S(=O)(=O)c1ccccc1 -3.77%
CCOC(=O)C1(O)CC(C)=NN1C(=O)c1cccc(Br)c1 (stereo not given) -8.26%
CCOc1ccc(S(=O)(=O)N(C)CCO)cc1-c1nc2c(C(C)(C)C)nn(C)c2c(=O)[nH]1 -4.78%
COc1ccc(N2C(=O)C3C4C=CC(C5CC45)C3C2=O)c([N+](=O)[O-])c1 (stereo not given) -1.92%
